# Assay results reported in PubChem BioAssay.
# Unmarked numbers belong to inactive results. No rule for the calls is given here.
# Molecular target: Pantothenate synthetase (Mycobacterium tuberculosis (strain ATCC 25618 / H37Rv)) (UniProt P9WIL5)
# Assay: Recombinant Mtb pantothenate synthetase (PanC) inhibitors, coupled enzyme, confirmatory (AID 375);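 also: 0% = full reaction with vehicle and 100% = no enzyme background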
# Conditions: coupled enzyme assay; at 10 µM, stronger effect = higher value
# Chain of Pantothenate synthetase (Mycobacterium tuberculosis (strain ATCC 25618 / H37Rv)) (P9WIL5 whole entry, looked up): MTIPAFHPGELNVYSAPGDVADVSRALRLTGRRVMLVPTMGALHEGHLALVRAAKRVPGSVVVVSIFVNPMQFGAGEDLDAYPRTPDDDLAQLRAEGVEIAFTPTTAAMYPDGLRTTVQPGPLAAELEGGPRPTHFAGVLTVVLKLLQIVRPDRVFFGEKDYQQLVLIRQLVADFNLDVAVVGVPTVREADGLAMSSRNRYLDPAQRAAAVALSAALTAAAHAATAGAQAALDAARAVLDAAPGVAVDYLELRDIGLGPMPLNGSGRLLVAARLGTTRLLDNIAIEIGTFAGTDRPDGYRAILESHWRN
row,Compound,inhibition [%]
1,CC(C)COC(=O)C(C#N)c1nc2ccccc2nc1N1CCN(Cc2ccccc2)CC1 (configuration not stated),0
2,CCCNC(=O)C1CN(S(=O)(=O)c2ccccc2)CCN1S(=O)(=O)c1ccccc1 (configuration not stated),0
3,CCCS(=O)(=O)N1CCN(Cc2ccc(OCc3ccccc3)c(OC)c2)CC1,4
4,Cn1cccc1Cc1nnc(SCC(=O)Nc2ccccc2F)n1CCc1ccccc1,0
5,CCCCc1nc2ccccc2n2cc3c(=O)n(C)c(=O)n(C)c3c12,0
6,Cc1cc(C)nc(N2CCC(C(=O)Nc3ccc(Oc4ccccc4)cc3)CC2)n1,0
7,CCOCCCNC(=O)C(c1ccccc1)N(Cc1ccc2c(c1)OCO2)C(=O)CNC(C)=O (configuration not stated),1
8,CC(=O)c1ccc(NC(=O)CCc2c(C)nc3ncnn3c2C)cc1,4
9,O=C(CCSc1ccccc1)N1CCOCC1,0
10,CCCn1nnc(NCc2ccc(OCc3cccs3)c(OC)c2)n1,0
11,COc1cc([C@@H]2[C@H]3CN(C)CC=C3C(C#N)=C(N)C2(C#N)C#N)cc2c1OCO2,0
12,COC(=O)c1ccccc1NC(=O)CC(NCc1ccccc1)C(=O)O (configuration not stated),0
13,COC(=O)C(NC(C)=O)(Nc1nc2ccc(S(C)(=O)=O)cc2s1)C(F)(F)F (configuration not stated),0
14,Cc1nc(N)c(C#N)c(-c2cccnc2)c1C,0
15,Cc1ccc(CSC2=NCCN2C(=O)c2ccco2)cc1,0
16,O=C1CCCN1Cc1ncnn1-c1ccccc1,4
17,C=C(C)Cn1c(SCC)nc2ccccc2c1=O,4
